The nature of experiment [1]: blockers of polyQ-driven CASP3 activation – cell-based (AID 1583). As to conditions: polyglutamine-induced caspase-3 activation, cell assay; stronger effect = higher value;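 tested at 10 µM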.
Experiment [2] in a line: yeast 75Q aggregation reduction – 75Q-TubU reporter (AID 1593). The conditions noted are these: Yeast 75Q polyglutamine aggregation reporter.
Experiment [3] is described as follows: restoration of touch response, mutant HTT neurons – whole organism, C. elegans mechanosensory neurons, N-terminal huntingtin (AID 1599). As to conditions: C. elegans polyQ-huntingtin mechanosensory neurons, stronger effect = higher value.
Experiment [4] in a line: blockers of cytochrome c efflux from mitochondria – biochemical, purified mitochondria (AID 1603).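 Further: mouse liver mitochondria challenged with calcium chloride; signal normalized to the plate average as 100%.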 As to conditions: stronger effect = lower value.
Experiment [5] is described as follows: polyglutamine aggregate formation blockers (AID 1604). The conditions noted are these: polyglutamine-induced protein aggregation inhibition assay; stronger effect = higher value; tested at 2.5 µM.
The nature of experiment [6]: glutamate transport activators, MN-1 cells, MN-1 cell line (AID 1612).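 Further: tested at 1 µM final; 0% = mean of DMSO vehicle wells on each plate; positive means more glutamate uptake than control and negative means less.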 The conditions noted are these: MN-1 motor neuron cells, stronger effect = higher value.
Experiment [7] in a line: GFP-Q80 aggregate reduction, neuronal-like cells, cell-based, NGF-treated PC12, GFPQ80 (AID 1614).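 Further: lower means fewer inclusions and 0 means no inclusions at all.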 As to conditions: PC12 NGF-treated GFP-polyQ80 inclusion reduction.
Experiment [8] can be described thus: 75Q-TubH aggregate inhibition, S. cerevisiae, yeast (AID 1616). As to conditions: S. cerevisiae 75Q-TubH polyglutamine aggregation suppression; stronger effect = higher value.
A short description of experiment [9]: P. berghei load reduction in hepatocytes – cell-based, HepG2, luciferase luminescence, HepG2 viability, primary screen (AID 624349).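 Further: 100% = mean of DMSO negative control wells on the same plate.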 The conditions noted are these: P. berghei liver stage in HepG2, luciferase luminescence, concentration not given here; parasite load remaining: stronger effect = lower value; viability: measured here: HepG2 viability without parasites.
The nature of experiment [10]: EMT-state selective cytotoxicity in co-culture – imaging, PC-3E GFP, TEM4-18 mCherry, primary screen (AID 1345086;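 active means compounds killing one labelled cell type while sparing the other, by normalised counts and ratio limits, not self-fluorescent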;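 on all read-outs here: cells exposed to compound for 72 h before imaging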;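 on red/green cell ratio (normalised): normalised mesenchymal count divided by normalised epithelial count so high means epithelial killing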). The conditions noted are these: PC-3E GFP / TEM4-18 mCherry co-culture, imaging cell counts, at 1 µM; for red/green cell ratio (normalised): actives lie on both sides, counts scaled to control wells, 1 = unselective.
A short description of experiment [11]: viability loss with induced miR-34 in A549 – imaging, A549 dox-inducible miR-34, nuclei and caspase counts, primary screen (AID 1347080;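 active means compounds whose cell count with miR-34 switched on is under 0.7 times the count with it off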). The conditions noted are these: A549 miR-34 inducible, Hoechst nuclei count, 48 h.
[12] abbreviates: measured here: epithelial PC-3E GFP cell survival.
The mark [13] stands for this setting: measured here: mesenchymal TEM4-18 mCherry cell survival.
Setting [14] is: stronger effect = lower value, cell number ratio, induced over uninduced.
Where [15] appears, read: measured here: relative caspase fold change +Dox/-Dox.
The mark [16] stands for this setting: measured here: total cells with miR-34 induction, stronger effect = lower value.
The mark [17] stands for this setting: measured here: total cells without miR-34 induction.

“And” between values parts separate entries of the source, which are not always exact repeats. Identical values can stand only once. For some of these results: Entries with a potency or affinity are not part of this list. The source made the active and inactive calls. Unless noted, no stated cut-off is given here; in the data, active means parasite load remaining mostly below about 12% (no sharp cut-off); inactive means mostly above about 10%.

Regarding `CO[C@H]1/C=C/O[C@@]2(C)Oc3c(C)c(O)c4c(O)c(c(C=NN5CCN(C)CC5)c(O)c4c3C2=O)NC(=O)/C(C)=C\C=C\C(C)[C@H](O)[C@@H](C)[C@@H](O)[C@@H](C)[C@@H](OC(C)=O)[C@@H]1C` (stereo not given in full), in experiment [1], the inhibition (in general, the relative decrease from the control value, in per cent) is -10.8%. For the same compound, in experiment [2], the score is 1.2. This compound gave a rescue above control in experiment [3] of 1.38. In [4], the cytochrome c release ratio was determined as 0.69. The inhibition of aggregation in [5] came out at 83.1%. Further, the glutamate uptake change in experiment [6] is -15.2%. Moreover, the inclusion score in [7] was 2. For the same compound, the aggregation suppression score in experiment [8] is 0.812. The parasite load remaining in experiment [9] was 73.9% (inactive) and 34.2% (inactive). Also, in experiment [9], the viability (as a rule, a read-out of living cells in per cent, often relative to untreated cells) was 73.4% and 91.2%. Further, the red/green cell ratio (normalised) in [10] was 1.06 (inactive). The values for the normalised cell number in experiment [10] (setting [12]) and in [10] (setting [13]) were 0.87 and 0.91, respectively. Further, the figures for the fold change in [11] (setting [14]) and in experiment [11] (setting [15]) were 0.892 (inactive) and 3.2, respectively. Besides, the cell count came to 11300 in experiment [11] (setting [16]) and 12700 in experiment [11] (setting [17]).

In the case of `Nc1ncnc2c1ncn2C1O[C@H](COP(=O)(O)O)[C@@H](O)[C@H]1O` (stereo not given in full), in experiment [1], the inhibition stood at 5.37%. In [2], this compound gave a score of 1.5. For the same compound, the rescue above control in experiment [3] was 1.04. The cytochrome c release ratio in experiment [4] turned out to be 0.86. Further, the inhibition of aggregation in experiment [5] came to 92.6%. In addition, the glutamate uptake change in experiment [6] is -13.1%. Moreover, the inclusion score in experiment [7] was 2. Further, in experiment [8], the aggregation suppression score came out at 1.2. The parasite load remaining in experiment [9] is 124% (inactive) and 48.3% (inactive). Also, the viability in [9] was 75.9% and 108%. The red/green cell ratio (normalised) in [10] is 0.96 (inactive). Further, the results for the normalised cell number in experiment [10] (setting [12]) and in experiment [10] (setting [13]) were 1.18 and 1.13, respectively. The fold change in [11] (setting [14]) was 0.861 (inactive); in [11] (setting [15]) it was 1.84. The cell count in [11] (setting [16]) came to 11700; in experiment [11] (setting [17]) it was 13600.

For the compound `CO[C@@]1(NC(=O)CSCC#N)C(=O)N2C(C(=O)O)=C(CSc3nnnn3C)CSC21` (stereo not given in full), in experiment [1], the inhibition is 20.8%. For the same compound, the score in experiment [2] was found to be 1.29. Also, the rescue above control in [3] was -0.81. Besides, the cytochrome c release ratio in [4] was found to be 0.56. Also, in experiment [5], the inhibition of aggregation amounted to 33.3%. Also, the glutamate uptake change in experiment [6] is -5.52%. This compound displayed an inclusion score in experiment [7] of 2. Besides, the aggregation suppression score in experiment [8] was determined as 1.5. For the same compound, the parasite load remaining in experiment [9] was 99.4% (inactive) and 54.5% (inactive). In addition, in experiment [9], the viability was 73% and 111%. Also, the red/green cell ratio (normalised) in experiment [10] was 0.89 (inactive). In addition, the normalised cell number in [10] (setting [12]) turned out to be 1.07; in experiment [10] (setting [13]), 0.95. Further, the fold change in experiment [11] (setting [14]) is 0.923 (inactive); in [11] (setting [15]) it was 3.61. The cell count was 12200 in [11] (setting [16]) and 13200 in [11] (setting [17]).

Turning to `C[C@]12C=CC(=O)C=C1CCC1C3C[C@@H](O)[C@](O)(C(=O)CO)[C@@]3(C)C[C@H](O)[C@@]12F` (stereo not given in full), the inhibition in experiment [1] is -13.4%. The compound further had a score in experiment [2] of 1.07. In addition, in [3], the rescue above control was -12.1. Besides, the cytochrome c release ratio in [4] came to 1.15. The inhibition of aggregation in [5] amounted to 48.1%. Moreover, the glutamate uptake change in experiment [6] is -1.32%. The inclusion score in [7] is 2. In experiment [8], this compound gave an aggregation suppression score of 1.12. Also, the parasite load remaining in experiment [9] was 233% (inactive) and 58.4% (inactive). Also, the viability in [9] was 72.6% and 84.9%. Moreover, the red/green cell ratio (normalised) in experiment [10] is 1.46 (inactive). For the same compound, the normalised cell number in [10] (setting [12]) was determined as 0.85; in experiment [10] (setting [13]), 1.24. The fold change in [11] (setting [14]) was 0.829 (inactive); in experiment [11] (setting [15]) it was 2.83. In addition, the cell count was 6430 in experiment [11] (setting [16]) and 7760 in experiment [11] (setting [17]).

In the case of `C=C[C@@]1(C)CC(=O)[C@@]2(O)[C@](C)(O1)[C@@H](OC(C)=O)[C@@H](O)C1C(C)(C)CC[C@H](O)[C@@]12C` (stereo not given in full), in experiment [1], the inhibition is 4.06%. In addition, the score in experiment [2] was 1.39. The same compound registered a rescue above control in [3] of 0.33. Further, the cytochrome c release ratio in [4] came to 0.91. Also, in experiment [5], the inhibition of aggregation is 15.4%. The glutamate uptake change in experiment [6] is 15.8%. Further, the inclusion score in experiment [7] was determined as 1. Besides, the aggregation suppression score in experiment [8] stood at 1.2. In experiment [9], the parasite load remaining was 150% (inactive) and 45.5% (inactive). The viability in experiment [9] was 93.3% and 96.7%. The red/green cell ratio (normalised) in experiment [10] is 1 (inactive). The normalised cell number in [10] (setting [12]) worked out at 1.25; in [10] (setting [13]), 1.26. For the same compound, the fold change was 0.888 (inactive) in [11] (setting [14]) and 3.59 in [11] (setting [15]). The cell count in experiment [11] (setting [16]) worked out at 11900; in experiment [11] (setting [17]), 13400.

For the origin of these results see PubChem BioAssay.
